# Only some compounds are listed: those with a hit (about 2.4% of all), similar ones and a draw of the others.
# M1 ag parental = counter-screen for M1 agonists: effect in parental CHO-K1 cells. Fluo-8 calcium fluorescence; scaled to maximal ATP response, vehicle zero. activation, % at 3 µM. 0.48% of 360,000 active; in the data active = activation above about 15%;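 note: untransfected CHO-K1 host cells lacking M1 receptor as counterscreen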
# M1 ag = human M1 muscarinic receptor agonists, primary screen, Fluo-8 calcium fluorescence, CHO-K1 cells, HTS | Muscarinic acetylcholine receptor M1 (Homo sapiens), P11229 | activation, % at 3 µM | CHO-K1 hM1, agonist mode; 0% DMSO, 100% acetylcholine EC100 | 0.33% of 360,000 active;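 active = activation above the run's mean compound activation plus 3 SD, cut at about 16% in these data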;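 note: peak over basal fluorescence ratio within a 140 s kinetic read after compound addition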
# Target sequence (P11229 whole entry, looked up): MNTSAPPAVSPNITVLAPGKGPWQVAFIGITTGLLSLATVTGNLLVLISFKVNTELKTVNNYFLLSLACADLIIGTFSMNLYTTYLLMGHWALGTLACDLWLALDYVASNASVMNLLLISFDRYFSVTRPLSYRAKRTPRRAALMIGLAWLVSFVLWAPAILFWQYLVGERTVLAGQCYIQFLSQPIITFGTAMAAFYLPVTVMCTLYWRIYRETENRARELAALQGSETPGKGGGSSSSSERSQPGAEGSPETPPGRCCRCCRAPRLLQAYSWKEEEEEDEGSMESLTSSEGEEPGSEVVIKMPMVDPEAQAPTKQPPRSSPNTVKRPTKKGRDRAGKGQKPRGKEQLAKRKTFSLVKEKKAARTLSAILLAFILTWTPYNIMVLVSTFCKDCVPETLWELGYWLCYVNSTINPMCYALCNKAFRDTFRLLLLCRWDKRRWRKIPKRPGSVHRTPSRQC
# M1 antag = human M1 muscarinic receptor antagonists, primary screen, CHO-K1 cells, Fluo-8 calcium fluorescence, 1536-well | CHO-K1 hM1, ACh EC80 antagonist | inhibition, % at 3 µM | 1.3% of 360,000 active;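 active = percent inhibition above its own plate's cutoff, namely the mean of that plate's compound wells plus 3 SD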;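 note: peak over basal fluorescence ratio during 140 s after agonist addition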
# CHO-K1 Ca PAM = nonselective calcium activators in parental CHO-K1 cells, primary screen, counter-screen for M1 PAM project, cell-based, Fluo-8 calcium fluorescence, full deck, 1536-well; activation, % at 3 µM; 0.02% of 360,000 active; ATP EC20; 0% at ATP EC20, 100% at ATP max;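 active = activation above the run cutoff, the mean activation of all test compounds plus 3 SD, cut at about 40% in these data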;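 note: peak over basal fluorescence ratio in a 140 s read after ATP addition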
# M1 PAM = human M1 muscarinic receptor positive allosteric modulators, primary screen, CHO-K1 cells, Fluo-8 calcium fluorescence, 1536-well; 0.088% of 360,000 active; Muscarinic acetylcholine receptor M1 (Homo sapiens), P11229; CHO-K1 hM1, ACh EC20; 0% = ACh EC20, 100% = maximal ACh; activation, % at 3 µM; in the data active = activation above about 19%, passing the limit was not always enough
# CHO-K1 Ca antag = counter-screen for M1 antagonists: effect in parental CHO-K1 cells; 0.6% of 360,000 active; inhibition, % at 3 µM; ATP-induced calcium, Fluo-8 fluorescence;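 active = inhibition above a per-plate cutoff, the plate's mean sample inhibition plus 3 SD, cut at about 24% in these data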
# A number is an active result; – = inactive.
SMILES,M1 ag parental,M1 ag,M1 antag,CHO-K1 Ca PAM,M1 PAM,CHO-K1 Ca antag
Cc1cc(Br)ccc1OCCCCN1CCCCC1,–,–,42,–,–,–
O=C(c1cccc(Cl)c1)N1CCN(Cc2ccncc2)CC1,–,–,–,–,–,25
Cc1ccccc1OCc1nc2ccccc2n1C,–,–,–,–,–,–
COCCCNc1ccn2nc(-c3ccccc3)cc2n1,–,–,–,–,–,–
FC(F)(F)c1cnc(N2CCN(C(=S)NCc3ccccc3)CC2)c(Cl)c1,–,–,–,–,–,–
CCOC(=O)c1cn(Cc2ccccc2)c(C(=O)OC(C)(C)C)c1O,44.1,–,–,–,–,–
Nc1c(C(=O)O)cnc2nc(N3CCOCC3)nn12,–,–,–,–,–,–
Cc1c(C(=O)NC(=S)Nc2ccc(NC(=O)c3cccs3)cc2)cccc1[N+](=O)[O-],–,–,33,–,–,–
COc1ccc(-c2cc(C(=O)Nc3ccc(C(N)=O)cc3)c3ccccc3n2)cc1,–,–,–,–,–,–
C#CCOCCOCCOCCNc1nc(N2CCN(C(=O)C([C@@H](C)O)n3cc([C@@H](N)CCCCN)nn3)CC2)nc(N2CCN(C(=O)[C@H](CC(N)=O)n3cc([C@@H](N)C(C)C)nn3)CC2)n1 (stereo partly specified),–,–,–,–,–,–
Nc1nnc2cc(Cl)ccc2n1,–,–,–,–,28.0,–
CCOC(=O)C1CCCN(C(=O)c2ccc(-c3ccc([N+](=O)[O-])cc3)o2)C1 (stereo unspecified),–,39,–,–,–,–
CC1CCCCC1NCC#CCOc1ccc(Cl)cc1 (stereo unspecified),–,–,62.6,–,–,–
CCOC(=O)Nc1ccc2c(c1)N(C(=O)N1CCN(C)CC1)c1ccccc1CC2,–,–,48.9,–,–,–
O=C(O)C1CC=CCC1C(=O)NC12CC3CC(CC(C3)C1)C2 (stereo unspecified),–,–,–,–,–,–
O=C(NCc1ccc2c(c1)OCO2)c1ccc(CN2CCc3ccccc3C2)cc1,–,–,32,–,–,–
Brc1ccccc1OCCCN1CCCCCC1,–,–,–,–,–,–
CN(C)c1ccc(-c2nnc(-c3ccccc3F)o2)cc1,19,–,–,–,–,–
Oc1ccccc1N=Cc1c(O)ccc2oc3c(c12)CCCC3,16,–,–,–,–,–
COc1cc(C(=O)NNC(=O)/C=C/c2ccccc2)cc(OC)c1OC,–,–,–,–,–,–
COc1cccc(-c2nc(CS(=O)(=O)CC(=O)Nc3ccccc3Br)c(C)o2)c1,–,–,–,–,–,–
C=Cc1ccc2c(c1)N(C)C(=C)S2,–,–,–,–,–,–
COc1ccc(N=C2SCC(c3ccc([N+](=O)[O-])cc3)=NN2CCO)cc1,15.5,–,–,–,–,–
Cc1cccc(N=C2C(=O)Nc3c(Cl)cccc32)c1,–,–,–,–,–,–
CCn1c(N2CCN(C(=S)NC)CC2)nc2ccccc21,–,–,–,–,–,–
SMILES,M1 ag parental,M1 ag,M1 antag,CHO-K1 Ca PAM,M1 PAM,CHO-K1 Ca antag
Brc1ccccc1OCCCCCN1CCOCC1,–,–,–,–,–,–
CCc1ccc(-c2nc(CN3CCC(C(=O)NCCc4ccc(OC)c(OC)c4)CC3)c(C)o2)cc1,–,–,–,–,–,–
O=C(O)C(=Cc1cccc([N+](=O)[O-])c1)c1ccccc1,–,–,–,–,–,–
COc1ccc(S(=O)(=O)N/N=C/c2ccc(OCCN3CCOCC3)c(OC)c2)cc1,–,–,–,–,–,–
O=C(NOCc1ccccc1)c1ccc(Cl)cc1,–,–,41,–,–,–
CCN(CC)c1ccc(/C=C(\C#N)c2ccccn2)cc1,–,–,–,–,–,26
Cc1onc(-c2ccccc2)c1C(=O)Nc1ccc(-c2nnc3n2CCCCC3)cc1,–,–,–,–,–,–
NC(=S)NNC(=O)C12CC3CC(CC(C3)C1)C2,19,29,23,–,–,–
FC(F)(F)c1cnc(N2CCCN(C(=S)Nc3ccccc3)CC2)c(Cl)c1,16.6,–,–,–,–,–
COc1ccc(C(=O)NC(=S)Nc2ccc(S(N)(=O)=O)cc2)cc1,–,–,–,–,–,–
CCc1nnc(NS(=O)(=O)c2ccccc2)s1,–,–,–,–,–,–
c1ccc2c(c1)[nH]c1ccncc12,–,18,–,–,–,–
CC(=O)C1=CCC(c2ccc(Br)cc2)N(S(=O)(=O)c2ccc(C)cc2)C1 (stereo unspecified),–,–,37,–,–,–
CCCc1ccc(OCC(=O)Nc2cc(S(=O)(=O)CC)ccc2O)cc1,16,–,–,–,–,–
CCCCN(C)C1=CC2=CC(=C(C#N)C#N)CCC2CC1 (stereo unspecified),578,670,101,–,–,92
Cc1cc(O)c(C(=O)/C=C/c2cccc([N+](=O)[O-])c2)c(=O)o1,–,–,–,–,–,–
COc1ccc(Br)cc1CN(C)C(=O)CNC(=O)c1ccc2ccccc2c1,–,–,29,–,–,–
CC1(C)C(=O)Nc2ccccc2N1C(=O)COC(=O)CSc1ccc(Cl)cc1,–,–,–,–,–,–
CCOc1ccc(CCNC(=O)CSc2nnnn2C)cc1OCC,15.7,–,–,–,–,–
COc1cc2c(-c3ccc4cc[nH]c4c3)c(-c3ccsc3)oc(=O)c2cc1OC,–,–,36.6,–,–,–
Cc1cc[n+](CC(=O)c2ccc(NC(=O)c3ccccc3)cc2)cc1,–,–,32,–,–,–
O=C(NC1CC2CCCC(C1)N2C(=S)Nc1ccccc1Cl)C1CC1 (stereo unspecified),–,–,–,–,–,–
COc1ccc(CNC(=O)c2ccc(N(C)S(=O)(=O)c3ccc(C)cc3)cc2)cc1,–,–,–,–,–,25
Cc1ccc(S(=O)(=O)CCC(=O)Nc2nc3c(s2)CCCC3)cc1,–,–,–,–,–,–
